Measurements: PubChem BioAssay (Tox21)
Inconclusive results are not listed. Active and inactive are the calls of the source. The call rests on the fitted dose curve.

Experiment: p53 small molecule agonists, cell-based qHTS assay: qHTS cell viability counter screen (AID 1963581); further: nearly all actives have a fitted effect of over 45% in size
Conditions: p53RE-bla HCT-116 viability, ATP luminescence, 16 h; series mostly up to 66 µM; activity change, negative = cytotoxicity: at the top concentration
Text: National Center for Advancing Translational Sciences [NCATS]
Division of Preclinical Innovation [DPI]
U.S. Environmental Protection Agency [EPA]
National Institutes of Environmental Health Sciences [NIEHS]
National Toxicology Program [NTP]
U.S. Food and Drug Administration [FDA]
p53, a tumor suppressor protein, is activated following cellular insult, including DNA damage and other cellular stresses. The activation of p53 regulates cell fate by inducing DNA repair, cell cycle arrest, apoptosis, or cellular senescence. The activation of p53, therefore, is a good indicator of DNA damage and other cellular stresses. The CellSensor p53RE-bla HCT-116 cell line (Invitrogen) contains a stably integrated beta-lactamase reporter gene under control of the p53 response elements. The activation of the reporter gene under culture conditions can be detected by fluorescence intensity. This cell line was used to screen the Tox21 compound library in a 1536-well plate format and to identify agonists that activate the p53 signaling pathway. The cytotoxicity of the Tox21 compound library against the p53 RE-bla HCT-116 cell line was tested in parallel by measuring the intra cellular ATP content in the same wells.
Tox21 Assay Protocol Summary:
The p53RE-bla cells were dispensed at 4,000 cells/5 ul/well in 1536-well black wall/clear bottom plates using a Multidrop dispenser. After the assay plates were incubated at a 37 C/5% CO2 incubator for 5 hours, 23 nL of compounds dissolved in DMSO, positive controls or DMSO only was transferred to the assay plate by a pin tool. The plates were incubated at 37 C for 16 hours. After 1 uL of LiveBLAzerTM B/G FRET substrate was added using a Flying Reagent Dispenser, the plates were incubated at room temperature for 2 hours, and fluorescence intensity was measured by an Envision plate reader. For cell viability readout that measures cytotoxicity, 4 ul/well of CellTiter-Glo reagent was added into the assay plates using a Flying Reagent Dispenser. After 30 min incubation at room temperature, the luminescence intensity in the plates was measured using a ViewLux plate reader.
On the % scale 0 is the no-effect control and ±100 the full control effect; potency means the concentration at half of the fitted maximal effect.

Row | Compound | activity change, negative = cytotoxicity | Potency
1 | N#CCCNCCC#N | 3.26% (inactive) | 
2 | CCCCCCCC/C=C\CCCCCCCC(=O)OCCOC(=O)CCCCCCC/C=C\CCCCCCCC | -7.35% (inactive) | 
3 | CN(C)Cc1cc(C(C)(C)C)c(O)c(C(C)(C)C)c1 | -6.61% (inactive) | 
4 | CCOC(=O)OC(C)OC(=O)[C@@H]1N2C(=O)[C@@H](NC(=O)[C@H](N)c3ccccc3)[C@H]2SC1(C)C (stereo not given in full) | 5.47% [at 30.3 µM] (inactive) | 
5 | O=CC=C(c1ccccc1)c1ccccc1 | -28.2% (inactive) | 
6 | CC(C)NCC(O)COc1ccc(CC(N)=O)cc1 (stereo not given) | -3.61% (inactive) | 
7 | COc1cc2ncnc(Nc3cccc(Cl)c3)c2cc1OC | -12.1% [at 13.5 µM] (inactive) | 
8 | CCOc1cccc(-n2cc(C(=O)N3CCN(c4cc(C(=O)O)c5ccccc5c4)CC3)nc2-c2ccc(C)cc2)c1 |  | 24.6 µM (active)
9 | CC(C)COCC(CN(Cc1ccccc1)c1ccccc1)N1CCCC1 (stereo not given) | -4.07% [at 30.3 µM] (inactive) | 
10 | Oc1ccccc1F | -3.68% (inactive) | 
11 | C=Cc1ccc(OC(C)=O)cc1 | 4.19% (inactive) | 
12 | CC1(C)SC(C)(C)SC(C)(C)S1 | 9.61% (inactive) | 
13 | N#CCCN(CCO)CCO | -13.6% (inactive) | 
14 | COC(C)(C)CC(C)=O | 14.6% (inactive) | 
15 | CC1=NN(c2cccc(S(=O)(=O)O)c2)C(=O)C1 | -0.92% (inactive) | 
16 | Cc1cccc(C)c1NC(=O)CN1CCN(CCCC(c2ccc(F)cc2)c2ccc(F)cc2)CC1 | -6.28% [at 30.3 µM] (inactive) | 
17 | N#CCCCC(C#N)CCC#N (stereo not given) | 1.73% (inactive) | 
18 | CO/N=C1\CN(c2nc3c(cc2F)c(=O)c(C(=O)O)cn3C2CC2)CC1CN (stereo not given) | 16.9% [at 30.3 µM] (inactive) | 
19 | C#CC(O)C(CC)CCCC (stereo not given) | 29.3% (inactive) | 
20 | Cc1cc2c(C(C)C)c(O)c(O)c(C=O)c2c(O)c1-c1c(C)cc2c(C(C)C)c(O)c(O)c(C=O)c2c1O |  | 11.2 µM (active)

Row | Compound | activity change, negative = cytotoxicity | Potency
21 | COc1ccc(CCO)cc1 | -5.81% (inactive) | 
22 | C=Cc1ccc(S(=O)(=O)O)cc1 | 0.767% (inactive) | 
23 | CN1CCCN=C1/C=C/c1cccs1 | -0.144% [at 30.3 µM] (inactive) | 
24 | CCc1nn(CCCN2CCN(c3cccc(Cl)c3)CC2)c(=O)n1CCOc1ccccc1 | -9.23% [at 30.3 µM] (inactive) | 
25 | Cc1nnc(SCC2=C(C(=O)O)N3C(=O)[C@@H](NC(=O)Cn4cnnn4)[C@H]3SC2)s1 | -4.51% [at 30.3 µM] (inactive) | 
26 | O=C(O)c1cc(Br)c(O)c(Br)c1 | 3.71% (inactive) | 
27 | NNC(=O)CCCCC(=O)NN | -14.3% (inactive) | 
28 | CCCCCCCC/C=C\CCCCCCCC(=O)OCCO | 1.66% (inactive) | 
29 | Nc1cc(Cl)cc(S(=O)(=O)O)c1O | -3.22% (inactive) | 
30 | CCCCN(CCO)CCCC | 0% (inactive) | 
31 | CC(N=C(NC#N)Nc1ccncc1)C(C)(C)C (stereo not given) | 7.32% [at 30.3 µM] (inactive) | 
32 | Cc1ccc([N+](=O)[O-])cc1Cl | 9.84% (inactive) | 
33 | C=Cc1ccncc1 | 5.96% (inactive) | 
34 | CC(C)NC(=O)NC(C)C | 4.91% (inactive) | 
35 | O=S(=O)(O)c1cc(I)c(O)c2ncccc12 | 11.2% [at 30.3 µM] (inactive) | 
36 | C=C(C)C(=O)OCCOc1ccccc1 | -19.4% (inactive) | 
37 | CCCCCCOC(=O)CC(CC(=O)OCCCCCC)(OC(=O)CCC)C(=O)OCCCCCC | 14.6% (inactive) | 
38 | CCOC(=O)[C@@H](C)Oc1ccc(Oc2nc3ccc(Cl)cc3o2)cc1 | 4.59% (inactive) | 
39 | O=C(Nc1ccc(C(=O)O)c(O)c1)c1ccccc1 | -14.4% [at 30.3 µM] (inactive) | 
40 | Brc1cc(Br)c(Oc2cc(Br)c(Br)cc2Br)cc1Br | 0.089% [at 30.3 µM] (inactive) | 
